PubChem BioAssay (EPA / NIEHS)
Inconclusive results are not listed. Active and inactive are the calls of the source. How the source made its calls: active means hit-call score of the fitted dose curve at least 0.9, where 1 is the maximum; inconclusive means response in the unintended direction; inactive means score below 0.9.

What follows are compounds tested against rat Gamma-Aminobutyric Acid Type A Receptor, Non-Selective (GABAR-NonSelective), Gabra1 (gene 29705) (UniProt P62813) (assay: NVS_LGIC_rGABAR_NonSelective: NovaScreen (NVS) Ligand-Gated Ion Channel Assay for rat Gamma-Aminobutyric Acid Type A Receptor, Non-Selective (GABAR-NonSelective) (AID 2283326)).
rat Gamma-Aminobutyric Acid Type A Receptor, Non-Selective (GABAR-NonSelective), Gabra1 (gene 29705), sequence (P62813 whole entry, looked up): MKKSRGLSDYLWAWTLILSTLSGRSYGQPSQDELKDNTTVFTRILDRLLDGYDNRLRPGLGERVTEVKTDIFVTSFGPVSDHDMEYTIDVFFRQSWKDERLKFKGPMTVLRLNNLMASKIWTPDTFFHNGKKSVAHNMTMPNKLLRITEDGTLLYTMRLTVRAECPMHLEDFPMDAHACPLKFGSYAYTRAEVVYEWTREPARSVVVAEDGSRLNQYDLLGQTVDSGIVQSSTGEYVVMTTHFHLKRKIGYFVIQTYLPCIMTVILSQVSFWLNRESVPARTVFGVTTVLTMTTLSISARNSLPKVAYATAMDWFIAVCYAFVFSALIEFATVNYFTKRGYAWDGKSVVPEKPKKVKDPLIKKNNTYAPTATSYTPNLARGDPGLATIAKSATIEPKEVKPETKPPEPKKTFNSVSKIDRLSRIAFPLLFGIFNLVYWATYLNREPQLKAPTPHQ
Method in brief: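 Compounds were first screened in duplicate at 25 uM, with actives run as singleton concentration series (max 50 uM). Binding of a radioligand to rat whole-brain GABA-A preparation was measured by filtration and scintillation counting after 1 h, DMSO baseline.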

Structure (SMILES) | outcome | AC50
CCCC(CCC)C(=O)O | inactive | –
OC(CCl)CCl | – | 4.96 µM (active)
NC(=O)N1c2ccccc2C=Cc2ccccc21 | – | 4.66 µM (active)
CCOc1ccc2[nH]cc(C(=O)NCc3ccccc3)c(=O)c2n1 | inactive | –

The compounds below were run against human Constitutive Androstane Receptor (CAR), NR1I3 (gene 9970) (UniProt Q14994) (assay: NVS_NR_hCAR_Agonist: NovaScreen (NVS) Nuclear Receptor Binding Assay for human Constitutive Androstane Receptor Agonism (CAR) (AID 2283328)).
human Constitutive Androstane Receptor (CAR), NR1I3 (gene 9970), sequence (Q14994 whole entry, looked up): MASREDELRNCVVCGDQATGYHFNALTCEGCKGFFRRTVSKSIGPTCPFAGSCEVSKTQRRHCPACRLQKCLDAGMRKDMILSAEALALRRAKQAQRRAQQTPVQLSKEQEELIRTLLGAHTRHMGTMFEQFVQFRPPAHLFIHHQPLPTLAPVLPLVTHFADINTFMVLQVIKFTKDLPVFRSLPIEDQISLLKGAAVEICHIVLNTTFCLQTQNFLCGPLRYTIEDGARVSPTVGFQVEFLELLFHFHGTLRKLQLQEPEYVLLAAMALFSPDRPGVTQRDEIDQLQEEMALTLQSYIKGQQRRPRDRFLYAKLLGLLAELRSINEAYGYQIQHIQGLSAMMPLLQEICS
Method in brief: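 Actives from a 25 uM duplicate screen were retested in singleton concentration series to 50 uM max. Biochemical TR-FRET assay on extracted CAR protein measured 1 h post-dose, with signal increase over DMSO control.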

Structure (SMILES) | outcome
Cc1nc(-c2ccccn2)ncc1C(=O)Nn1cc(C)c2cc(F)ccc21 | inactive
OCCOCCOCCO | inactive
COc1cc(C(C)C)c2c(c1)S(=O)(=O)N(COc1cc(=O)n3cccc(OCCN4CCCCC4)c3n1)C2=O | inactive

These compounds were tested against human Peripheral-type Benzodiazepine Receptor (PBR), TSPO (gene 706) (UniProt P30536) (assay: NVS_MP_hPBR: NovaScreen (NVS) Membrane Protein Assay for human Peripheral-type Benzodiazepine Receptor (PBR) (AID 2283331);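 further: hits reduce radioligand binding relative to DMSO baseline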).
human Peripheral-type Benzodiazepine Receptor (PBR), TSPO (gene 706), sequence (P30536 whole entry, looked up): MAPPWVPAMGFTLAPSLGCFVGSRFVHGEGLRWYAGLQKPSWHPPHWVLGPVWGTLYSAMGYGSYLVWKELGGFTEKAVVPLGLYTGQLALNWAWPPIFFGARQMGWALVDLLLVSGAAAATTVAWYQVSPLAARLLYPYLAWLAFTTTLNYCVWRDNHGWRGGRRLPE
Description: NVS_MP_hPBR is a biochemical, single-readout assay that uses extracted gene-proteins from Human colonic cell membranes in a tissue-based cell-free assay. Measurements were taken 1 hour after chemical dosing in a 48-well plate.NVS_MP_hPBR is one of one assay component(s) measured or calculated from the NVS_MP_hPBR assay. It is designed to make measurements of radioligand binding, a form of binding reporter, as detected with scintillation counting signals by Filter-based radiodetection technology.Data from the assay component NVS_MP_hPBR was analyzed into 1 assay endpoint. This assay endpoint, NVS_MP_hPBR, was analyzed in the positive analysis fitting direction relative to DMSO as the negative control and baseline of activity. Using a type of binding reporter, loss-of-signal activity can be used to understand changes in the binding as they relate to the gene TSPO. Furthermore, this assay endpoint can be referred to as a primary readout, because the performed assay has only produced 1 assay endpoint. To generalize the intended target to other relatable targets, this assay endpoint is annotated to the transporter intended target family, where the subfamily is cholesterol transporter.
Binding assays used specific radioligands (tritiated, iodinated) with non-radioactive competitive displacement ligands in agonist or antagonist protocols (as indicated) and various reference compounds and inhibitors to titrate specific binding to receptors and transporters. Most enzyme assays (CYPs, kinases, phosphatases, proteases, HDACs) used recombinant protein and specific substrates (fluorescence mostly, some colorimetric and radioactive) and inhibitors, followed by a biochemical separation of substrate and product. All assays for the biochemical HTS were initially run in duplicate at a single concentration (10 uM for CYP450 assays and 25 uM for all others). […] Each assay was run with positive and negative controls, and concurrent controls on every plate. The follow-up (secondary) screen tested active chemical-pairs in concentration series, as well as a few additional assays not tested in the primary screen, some selected negative inactives, and several cases re-run in the concentration series for confirmatory purposes.

Structure (SMILES) | outcome | AC50
CC(C)C(=O)Nc1ccc([N+](=O)[O-])c(C(F)(F)F)c1 | inactive | –
C[C@@H](Oc1ccc(CNC(=O)c2cccnc2Oc2ccc3c(c2)OCO3)c(F)c1)C(=O)O | – | 20.8 µM (active)
CCN(CC)C(=S)SSC(=S)N(CC)CC | – | 3.21 µM (active)
c1ccc2cc3ccccc3cc2c1 | inactive | –
